Bioassay records: PubChem BioAssay, National Center for Advancing Translational Sciences (NCATS)
Shiga inhibitor – A qHTS for Small Molecule Inhibitors of Shiga Toxin | Vero cells, Shiga toxin protein synthesis inhibition reporter | inhibition, % at 38.7 µM | 290,000 compounds, 9.2% hits; in the data active = inhibition mostly above about 28%, no sharp cut-off; inactive = mostly below about 43%; also: 0% is about no effect
CHX counter-1 – Cycloheximide Counterscreen for Small Molecule Inhibitors of Shiga Toxin. cell reporter, cycloheximide protein synthesis inhibition counterscreen. max response, %. 300,000 compounds, 12% hits. AID 2314, 2010; in the data active = max response mostly above about 13%, no sharp cut-off; inactive = mostly below about 14%; also: read at 38.3 µM for the half of the compounds with a filed dose; 0% is about no effect
HCV inhibitor – qHTS Assay for Inhibitors of Hepatitis C Virus (HCV); 340,000 compounds, 3.4% hits; AID 651820, 2012; Potency, µM (titrated, usually from 41.8 µM), without a hit: at the highest dose activity change, negative = inhibition, most hits filed as inhibitors; Huh7.5.1 HCVcc-Cre infection, luciferase reporter, 44 h; also: potency is read from the fitted curve at half-maximal effect; % is scaled to controls: 0 for no effect and ±100 for the full control effect
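Reporter virus HCVcc-Cre (~0.5 moi) infects cells exposed to compound; seeding density 1,000 cells/well with 4 h settling beforehand. Luminescence, 15 sec read, taken 44 h post-infection following a 15 min RT substrate incubation.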
AMA1-RON2 inh – qHTS for Inhibitors of AMA1-RON; Towards Development of Antimalarial Drug Lead: Primary Screen | AID 720542, 2013 | 360,000 compounds, 0.2% hits | Plasmodium falciparum AMA1 (3D7) - RON2 peptide interaction | Potency, µM (titrated, usually from 58.2 µM), for inactives: top-dose activity change, negative = inhibition, usual class: inhibitors | AlphaScreen AMA1-biotinylated RON2 peptide binding;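 also: potency is read from the fitted curve at half-maximal effect; 0% = vehicle wells and -100% = peptide control; nearly all actives have a fitted effect of over 45% in size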
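AMA1 (3D7) with his tag at 25 nM final met compounds first, then biotinylated RON2 peptide at 25 nM; detection used donor plus acceptor beads, 10 µg/mL apiece, read by AlphaScreen after 30 min at room temperature.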
Pf growth 96h – Primary qHTS for delayed death inhibitors of the malarial parasite plastid, 96 hour incubation | P. falciparum luciferase reporter growth, 96 h | Potency, µM (titrated, usually from 28.7 µM), without a hit: at the highest dose activity change, negative = inhibition, actives largely listed as inhibitors | 320,000 compounds, 6.9% hits | AID 504834, 2011; also: potency is read from the fitted curve at half-maximal effect; % is scaled to controls: 0 for no effect and ±100 for the full control effect
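Delayed-death screen, second-generation endpoint: infected erythrocytes, 2% hematocrit, 0.05% parasitemia final; 96 hours at 37 C, 5% CO2; luciferase detection reagent; luminescence decrease equals reduced growth.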
Pf growth 48h – Primary qHTS for delayed death inhibitors of the malarial parasite plastid, 48 hour incubation; P. falciparum luciferase growth in erythrocytes, 48 h; Potency, µM (series often up to 28.7 µM), inactives show at the top dose activity change, negative = inhibition, most hits filed as inhibitors; 310,000 compounds, 5.9% hits; AID 504832, 2011; also: potency is read from the fitted curve at half-maximal effect; % is scaled to controls: 0 for no effect and ±100 for the full control effect
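Growth was read as firefly luciferase luminescence after a 48 h, 37 C, 5% CO2 exposure of compounds to reporter-bearing P. falciparum cultures (0.1% parasitemia, 2% hematocrit final) in Albumax-supplemented RPMI 1640.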
CHX counter-2 – Cycloheximide Counterscreen for Small Molecule Inhibitors of Shiga Toxin (Confirmatory); Cycloheximide counterscreen, protein synthesis reporter, Shiga toxin assay; shares compounds with Shiga inhibitor; AID 2318, 2010; Potency, µM (top dose mostly 38.3 µM), for inactives: at the top dose activity (activation), most hits filed as activators; 510 compounds, 3% hits; calls by dose curve; also: potency is read from the fitted curve at half-maximal effect; 0% is about no effect
* = called active by the depositor; ? = inconclusive; · = no result given; [ ] = another dose, or the depositor's remark. Compounds with a hit are over-represented: about 21% of the library has one in this group of screens. Unless noted, calls follow the shape of the dose curve; as a rule, active = well fitted curve in the direction sought with a large enough effect; inconclusive = small, poorly fitted or top-dose-only effect, or another doubt; inactive = no such curve, though single readings can be large; an effect the other way counts as inactive or inconclusive.

SMILES | Shiga inhibitor | CHX counter-1 | HCV inhibitor | AMA1-RON2 inh | Pf growth 96h | Pf growth 48h | CHX counter-2
CCN(CC)C(=O)CCCc1c[nH]c2ccccc12 | 52* | 9 | -7% | -3% | 0% | 0% | 5%
CCc1ccc(C)c(OC(=O)c2cncc(Br)c2)c1 | · | 2 | 10% | 12% | 3% | 41% | ·
O=C(O)/C=C/c1cn(Cc2ccccc2)nc1-c1cccnc1 | -7 | -1 | 23% | -4% | 44% | 34% | ·
CSc1nc2cc3c(cc2n1C(=O)c1ccc(C)cc1)OCCO3 | 80* | 7 | 4% | 2% | 97% | 58% | ?
CCCC(=O)Nc1cnc(NC(=O)c2cccc(F)c2)cc1C | 67* | 4 | -2% | 52% | · | 37% | 1.6µM*
O=S(=O)(Nc1nc2ccccc2s1)c1ccc(Cl)nc1 | -2 | -2 | 7% | 2% | 13% | ? | ·
Cn1cnnc1SCC(=O)c1ccc(OC(F)F)cc1 | -6 | -2 | 8% | 0% | -4% | · | ·
CN1CCN(C(=O)CCCN2C(=O)/C(=C/c3ccccc3)SC2=S)CC1 | 13 | 1 | -10% | -8% | ? | ? | ·
Cc1cccc(NC(=O)C2CCCC2)c1 | 36* | -3 | 21% | 8% | -13% | 2% | 3%
O=C(O)C1CCCN1 (stereo not drawn) | 32 | -4 | · | · | · | · | ·
O=C(COC(=O)/C=C/c1cccc(F)c1)Nc1ncccn1 | -4 | -2 | 16% | 21% | 34% | 96% | ·
Nc1cc(N)nc(SCC(=O)Nc2ccc(Br)cc2Cl)n1 | 48* | 14 | ? | -11% | · | 26% | ?
Cc1ccc(NC(=O)c2cc(S(=O)(=O)N3CCCCC3)ccc2N2CCOCC2)cc1F | 31* | 1 | -23% | -5% | · | 12µM* | -1%
Oc1cc(CNCc2ccccc2)c(O)cc1CNCc1ccccc1 | · | · | 13% | 14% | · | · | ·
Cc1cc(OC(C)C(=O)NCc2ccncc2)c2c3c(c(=O)oc2c1)CCCC3 (stereo not drawn) | -11 | 5 | -6% | -3% | -10% | -17% | ·
Cc1ccccc1-c1csc(C(C)(O)c2ccc(F)c(F)c2)n1 (stereo not drawn) | · | · | · | 30% | · | · | ·
CCCCOc1cccc2c(=O)n(CC(=O)Nc3ccc4c(c3)OCCO4)ccc12 | · | · | · | -4% | · | · | ·
CC(=O)N/C(=C\c1ccccc1)C(=O)Nc1ccccc1C | 52* | 8 | 19% | 0% | 107% | -8% | 2%
O=C(/C=C/C#Cc1cccc(NS(=O)(=O)c2ccccc2)c1)NO | 65* | 13 | · | · | · | · | 0%
COc1ccccc1CCNC(=O)c1cc(COc2cccc(C(F)(F)F)c2)on1 | 14 | -1 | ? | 11% | ? | -2% | ·
CCOC(=O)c1cn(Cc2ccc(C)cc2)nn1 | 45* | 11 | 18% | -11% | -22% | -2% | -3%
COc1ccc(CN2CC=C(c3ccc(F)cc3)CC2)cc1Br | -4 | -1 | -16% | 0% | -3% | 0% | ·
Cc1nc(-c2cccc(C(F)(F)F)c2)sc1C(=O)O | 58* | 11 | 1% | -4% | 31% | 13% | 5%
CCn1c(SCC(=O)O)nnc1-c1ccc2[nH]c(C)c(C)c2c1 | 27* | 14 | 9% | 22% | -5% | 23% | 5%
COc1ccccc1NC(=O)c1ccc(NC(=O)c2ccco2)cc1 | 43* | 6 | -11% | 5% | -1% | ? | 3%
SMILES | Shiga inhibitor | CHX counter-1 | HCV inhibitor | AMA1-RON2 inh | Pf growth 96h | Pf growth 48h | CHX counter-2
Cc1sc(NC(=O)CCCC(=O)O)c(C(N)=O)c1-c1ccccc1 | 74* | 9 | 12% | -14% | 7% | 39% | ?
O=C(Cc1cccs1)Nc1ccc(-c2nnc(-c3ccco3)o2)cc1 | 49* | 12 | 4% | 0% | 51% | 5% | ?
Cc1ccc(-c2csc(NC(=O)c3ccc(C)o3)n2)cc1 | 71* | 9 | ? | -13% | -1% | 19% | 1%
COc1ccc(NC(=O)NNC(=O)c2ccc3ccccc3c2O)c(OC)c1 | 27* | -2 | 20% | 49% | 28% | -2% | 0%
CCc1cccc(C)c1NC(=O)CN(C)S(=O)(=O)c1ccc(-c2ccc(=O)[nH]n2)s1 | -2 | 2 | -1% | 6% | ? | ? | ·
O=c1[nH]c(=O)n(Cc2ccco2)c2c1C(C(F)(F)F)(C(F)(F)F)N=C(c1ccc(F)cc1)N2 | 67* | 5 | ? | 6% | · | ? | -1%
CC(=O)c1ccc(NS(=O)(=O)c2cccc3cccnc23)cc1 | · | · | · | -4% | · | · | ·
CC(Sc1nnnn1C)C(=O)Nc1ccccc1-c1ccccc1 (stereo not drawn) | -5 | -1 | 5% | -2% | -70% | 10% | ·
CC(C)NS(=O)(=O)c1ccc(OCC(=O)Nc2ccccc2F)cc1 | 34* | 7 | 8% | 7% | 24% | 11% | 8%
CCOC(=O)C1CCCN(C(=O)c2cc(Nc3ccc(OC)c(OC)c3)nc3ccccc23)C1 (stereo not drawn) | 38* | 10 | ? | -17% | ? | ? | 4%
O=S(=O)(NNc1ccc(F)cc1F)c1cccc(Cl)c1 | -8 | 0 | 8% | 0% | 11% | ? | ·
CCc1ccc(-n2c(=S)sc3c(=O)[nH]c(SCC(=O)NC4CCCCC4)nc32)cc1 | · | · | · | 12% | · | · | ·
CCCc1cc(=O)oc2cc(C)cc(OCC(=O)NCc3ccccn3)c12 | 122* | 12 | -22% | -9% | 2.6µM* | ? | -3%
